PubChem BioAssay (NCATS)
Results filed as inconclusive are left out. The source made the active and inactive calls. Unless noted, calls follow the shape of the dose curve; as a rule, active = well fitted curve in the direction sought with a large enough effect; inconclusive = small, poorly fitted or top-dose-only effect, or another doubt; inactive = no such curve, though single readings can be large; an effect the other way counts as inactive or inconclusive.

How the values were obtained:
[1] = target: Lysosomal acid glucosylceramidase (Homo sapiens) (UniProt P04062); assay: Glucocerebrosidase-p2 (AID 348; in the data active = potency below about 10 µM; also: potency is read from the fitted curve at half-maximal effect); settings: purified GBA, blue fluorogenic substrate, 40 min
Sequence of Lysosomal acid glucosylceramidase (Homo sapiens) (P04062 whole entry, looked up): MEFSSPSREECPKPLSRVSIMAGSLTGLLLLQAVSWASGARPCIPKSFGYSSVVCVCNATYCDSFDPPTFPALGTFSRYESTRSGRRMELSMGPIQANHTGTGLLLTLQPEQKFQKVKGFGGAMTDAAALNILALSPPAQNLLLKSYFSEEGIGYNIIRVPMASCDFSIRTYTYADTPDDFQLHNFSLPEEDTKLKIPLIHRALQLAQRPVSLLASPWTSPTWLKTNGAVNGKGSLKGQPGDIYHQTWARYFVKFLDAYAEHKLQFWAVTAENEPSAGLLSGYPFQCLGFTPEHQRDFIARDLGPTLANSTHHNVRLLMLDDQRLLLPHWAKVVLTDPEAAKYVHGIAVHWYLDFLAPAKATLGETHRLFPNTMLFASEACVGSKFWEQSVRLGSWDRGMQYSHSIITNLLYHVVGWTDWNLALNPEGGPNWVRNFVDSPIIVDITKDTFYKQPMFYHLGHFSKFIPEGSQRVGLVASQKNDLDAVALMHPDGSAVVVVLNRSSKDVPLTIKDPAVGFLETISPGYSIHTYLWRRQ
In short: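 Compounds titrated from 0.6 nM upwards against 0.2 nM enzyme in pH 5.9 citric acid/KH2PO4, taurocholate, tween-20; blue fluorogenic substrate 80 uM, 40 min room temperature, stopped and read Ex 365/Em 440 for AC50.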

[2] = target: Cytochrome P450 1A2 (Homo sapiens) (UniProt P05177); assay: p450-cyp1a2 (AID 410; calls by dose curve; also: potency is read from the fitted curve at half-maximal effect); settings: recombinant CYP1A2, luciferin-ME demethylation, luminescence; series mostly up to 57 µM
Sequence of Cytochrome P450 1A2 (Homo sapiens) (P05177 whole entry, looked up): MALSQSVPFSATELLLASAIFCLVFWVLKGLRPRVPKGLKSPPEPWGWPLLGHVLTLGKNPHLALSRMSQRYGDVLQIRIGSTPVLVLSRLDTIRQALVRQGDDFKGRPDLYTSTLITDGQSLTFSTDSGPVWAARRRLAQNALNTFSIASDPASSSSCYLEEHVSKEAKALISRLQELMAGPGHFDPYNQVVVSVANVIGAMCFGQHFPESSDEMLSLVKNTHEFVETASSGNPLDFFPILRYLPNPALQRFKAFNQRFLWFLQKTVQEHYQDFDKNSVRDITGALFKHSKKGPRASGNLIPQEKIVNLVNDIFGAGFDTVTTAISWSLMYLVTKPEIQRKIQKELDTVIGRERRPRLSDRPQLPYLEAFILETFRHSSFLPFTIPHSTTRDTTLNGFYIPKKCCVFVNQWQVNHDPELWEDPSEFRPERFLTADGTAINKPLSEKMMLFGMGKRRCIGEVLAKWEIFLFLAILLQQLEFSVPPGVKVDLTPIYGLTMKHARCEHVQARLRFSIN
In short: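 Human CYP1A2 (20nM) demethylated Luciferin-ME at its Km (100uM) in 100mM KPO4. After 10 min compound preincubation, NADPH regeneration ran the reaction 60 min at room temperature. Luciferin was read by luminescence, normalized to 57 uM furafylline.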

[3] = Stat Signaling Pathway (AID 446; active = well fitted curve in either direction with a large enough effect, not every such curve was filed as active;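 also: ME-180 cervical cancer cells given 40 pM IL-6 alongside compound; SIE-controlled beta-lactamase reporter measured as 460/530 nm FRET emission ratio; % is scaled to controls: 0 for no effect and ±100 for the full control effect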); settings: ME-180 SIE beta-lactamase reporter, IL-6 stimulated, 5 h; at 7.69 µM (top of the series) unless noted
In short: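 Screening format detects activators and inhibitors alike: ME-180 SIE-bla cells stimulated at 40 pM IL-6 for 5 hrs with compound, then dual-emission beta-lactamase read at 405 nm excitation.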

[4] = target: Glucocorticoid receptor (Homo sapiens) (UniProt P04150); assay: GR-GFP Redistribution (AID 450;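 active = compounds whose dose series gives a full or clear partial fitted curve of increased nuclear translocation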; also: potency is read from the fitted curve at half-maximal effect); settings: U2OS GR-GFP nuclear translocation, laser cytometry, 2 h
Sequence of Glucocorticoid receptor (Homo sapiens) (P04150 whole entry, looked up, the tested form may be a part): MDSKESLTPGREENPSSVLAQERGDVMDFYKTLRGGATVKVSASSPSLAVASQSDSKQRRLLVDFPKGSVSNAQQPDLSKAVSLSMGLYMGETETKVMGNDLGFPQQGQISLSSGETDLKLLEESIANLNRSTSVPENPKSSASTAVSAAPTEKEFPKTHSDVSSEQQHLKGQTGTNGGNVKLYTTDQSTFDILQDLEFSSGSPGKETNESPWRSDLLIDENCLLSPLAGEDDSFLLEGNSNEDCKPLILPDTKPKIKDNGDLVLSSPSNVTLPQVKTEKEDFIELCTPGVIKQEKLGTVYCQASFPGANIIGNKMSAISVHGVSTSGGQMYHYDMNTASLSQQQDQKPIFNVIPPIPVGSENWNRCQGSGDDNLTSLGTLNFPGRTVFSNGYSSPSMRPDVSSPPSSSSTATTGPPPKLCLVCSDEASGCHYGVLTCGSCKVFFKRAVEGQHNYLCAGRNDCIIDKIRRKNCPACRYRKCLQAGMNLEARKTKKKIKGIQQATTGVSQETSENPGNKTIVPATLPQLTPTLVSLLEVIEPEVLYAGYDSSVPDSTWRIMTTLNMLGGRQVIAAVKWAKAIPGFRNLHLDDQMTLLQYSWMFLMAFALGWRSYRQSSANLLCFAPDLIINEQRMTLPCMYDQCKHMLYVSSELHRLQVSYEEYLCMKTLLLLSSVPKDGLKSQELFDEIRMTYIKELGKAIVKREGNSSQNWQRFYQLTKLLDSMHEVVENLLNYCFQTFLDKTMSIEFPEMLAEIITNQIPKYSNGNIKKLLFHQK

[5] = target: Glucocorticoid receptor (Homo sapiens) (UniProt P04150); assay: GR-EFC Redistribution (AID 451; calls by dose curve; also: potency is read from the fitted curve at half-maximal effect); settings: CHO-K1 GR-EFC translocation, beta-gal luminescence, 2 h
In short: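 Translocation of GR-ED fusion to nuclear EA restores b-gal, read by luminescence after 1 h room-temperature detection. Engineered CHO-K1 biosensor cells, 1,000/well, exposed 2 h at 37 C to titrations up to 46 uM final.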

[6] = target: Mitogen-activated protein kinase 10 (Mus musculus) (UniProt Q61831); assay: JNK3 AlphaScreen Assay (AID 530; active = well fitted curve in either direction with a large enough effect, not every such curve was filed as active;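 also: kinase came from lysate of stimulated human HepG2 cells; signal reports phosphorylation of biotinylated GST-cJun 1-79 at Ser73 with 10 µM ATP; % is scaled to controls: 0 for no effect and ±100 for the full control effect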); settings: JNK3 lysate, c-Jun phosphorylation; series mostly up to 57.1 µM
In short: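 Room-temperature AlphaScreen kinase assay; pre-activated HepG2 lysate as JNK3 source, biotin-GST-cJun(1-79) substrate, 10 uM ATP, compound 15 min preincubation.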

[7] = target: 3',5'-cyclic-AMP phosphodiesterase 4B (Homo sapiens) (UniProt Q07343); assay: qHTS Assay for Inhibitors of PDE-IV (AID 607; active = well fitted activation curve with a large enough effect in the main read-out, with a control signal flat, not every such curve was filed as active; also: % of control where 0% means no effect); settings: HEK293 ACTOne CNG channel cells, membrane potential fluorescence; series mostly up to 22.9 µM
Sequence of 3',5'-cyclic-AMP phosphodiesterase 4B (Homo sapiens) (Q07343 whole entry, looked up): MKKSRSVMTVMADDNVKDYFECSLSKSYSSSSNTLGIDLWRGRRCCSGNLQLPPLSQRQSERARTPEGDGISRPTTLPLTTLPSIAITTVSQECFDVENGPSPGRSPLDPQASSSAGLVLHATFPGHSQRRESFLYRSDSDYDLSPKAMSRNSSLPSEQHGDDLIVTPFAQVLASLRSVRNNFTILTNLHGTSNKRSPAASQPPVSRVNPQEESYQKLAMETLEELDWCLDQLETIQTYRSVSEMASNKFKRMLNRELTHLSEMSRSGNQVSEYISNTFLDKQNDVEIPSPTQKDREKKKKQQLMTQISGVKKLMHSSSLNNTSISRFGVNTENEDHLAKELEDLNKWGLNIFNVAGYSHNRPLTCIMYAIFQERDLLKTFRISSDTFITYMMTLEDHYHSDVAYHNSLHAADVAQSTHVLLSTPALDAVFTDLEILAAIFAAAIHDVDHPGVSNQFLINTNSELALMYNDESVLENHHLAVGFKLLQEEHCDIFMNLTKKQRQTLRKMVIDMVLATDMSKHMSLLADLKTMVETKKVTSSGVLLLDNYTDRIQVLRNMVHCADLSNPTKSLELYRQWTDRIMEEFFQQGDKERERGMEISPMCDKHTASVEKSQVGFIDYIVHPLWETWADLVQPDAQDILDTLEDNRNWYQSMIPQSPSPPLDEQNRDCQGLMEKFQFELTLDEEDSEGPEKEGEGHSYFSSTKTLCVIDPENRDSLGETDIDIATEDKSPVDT
In short: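 The readout is membrane depolarisation from a cAMP-sensing CNG channel, detected with a potential dye at ex 535/em 590. Cells were HEK293-derived (endogenous PDE-IV) at 1000 cells/well, titrated up to 22.9 uM final.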

[8] = target: Cytochrome P450 3A4 (Homo sapiens) (UniProt P08684); assay: qHTS Assay for Activators of Cytochrome P450 3A4 (AID 885); settings: recombinant CYP3A4, Luciferin-PPXE luminescence, 60 min; series mostly up to 57.1 µM; also: nearly all actives have a fitted effect of over 65% in size
Sequence of Cytochrome P450 3A4 (Homo sapiens) (P08684 whole entry, looked up): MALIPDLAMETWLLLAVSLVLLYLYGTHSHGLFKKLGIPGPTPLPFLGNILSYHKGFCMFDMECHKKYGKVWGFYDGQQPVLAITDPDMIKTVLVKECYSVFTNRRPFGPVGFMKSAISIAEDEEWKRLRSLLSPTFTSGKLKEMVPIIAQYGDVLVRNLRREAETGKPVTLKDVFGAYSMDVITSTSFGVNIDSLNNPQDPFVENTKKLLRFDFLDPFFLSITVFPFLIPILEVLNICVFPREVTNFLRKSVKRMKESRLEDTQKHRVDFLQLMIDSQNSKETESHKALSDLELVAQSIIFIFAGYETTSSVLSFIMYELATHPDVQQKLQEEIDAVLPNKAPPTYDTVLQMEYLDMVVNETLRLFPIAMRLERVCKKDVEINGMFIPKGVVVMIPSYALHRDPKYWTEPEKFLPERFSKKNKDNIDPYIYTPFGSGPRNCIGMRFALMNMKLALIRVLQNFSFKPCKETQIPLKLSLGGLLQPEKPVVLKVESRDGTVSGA
In short: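 Steps: enzyme/substrate mix dispensed; compound added, 10 min RT; NADPH regeneration solution added, 60 min RT; luciferin detection buffer stops reaction; 20 min later luminescence measured.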

[9] = qHTS Assay for Lipid Storage Modulators (AID 1519; calls by dose curve); settings: Drosophila S3 cells, BODIPY lipid droplet/cell ratio, laser cytometry, cells loaded with oleic acid; for activity change, negative = inhibition: at 57.5 µM (top of the series)
In short: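 Cells seeded at 5,000 per well were treated with compounds over a concentration series and loaded with oleic acid (400 uM, as added). Lipid droplet fluorescence (488 nm excitation, 500-530 nm channel) was read by laser-scanning cytometry and normalized to 20 uM Triacsin C.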

[10] = target: Dual specificity protein kinase CLK4 (Homo sapiens) (UniProt Q9HAZ1); assay: qHTS Assay for Inhibitors of CDC-like Kinase 4 (Kinase-Glo Assay) (AID 1770); settings: recombinant Clk4, Kinase-Glo ATP depletion luminescence; series mostly up to 66.7 µM; also: nearly all actives have a fitted effect of over 65% in size; also: potency is read from the fitted curve at half-maximal effect
Sequence of Dual specificity protein kinase CLK4 (Homo sapiens) (Q9HAZ1 whole entry, looked up): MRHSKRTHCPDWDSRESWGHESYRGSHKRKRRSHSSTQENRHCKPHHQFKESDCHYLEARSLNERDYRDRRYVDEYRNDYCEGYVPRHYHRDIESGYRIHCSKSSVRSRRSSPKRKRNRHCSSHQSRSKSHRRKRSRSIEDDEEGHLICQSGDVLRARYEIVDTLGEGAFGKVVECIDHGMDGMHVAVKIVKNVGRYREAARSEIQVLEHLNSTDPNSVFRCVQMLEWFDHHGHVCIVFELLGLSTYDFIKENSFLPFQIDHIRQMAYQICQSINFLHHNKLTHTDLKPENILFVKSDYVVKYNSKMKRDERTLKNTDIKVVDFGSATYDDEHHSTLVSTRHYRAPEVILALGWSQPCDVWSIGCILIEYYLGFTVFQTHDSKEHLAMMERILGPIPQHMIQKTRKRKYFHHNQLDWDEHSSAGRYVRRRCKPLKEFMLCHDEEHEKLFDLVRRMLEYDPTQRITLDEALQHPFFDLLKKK
In short: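 Inhibition was judged from remaining ATP, measured by Ultra-Glo luciferase bioluminescence after Clk4 (25 nM) had acted on RS peptide at 1 uM ATP for 4.5 hours, room temperature.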

[11] = target: Dual specificity protein kinase CLK4 (Homo sapiens) (UniProt Q9HAZ1); assay: qHTS Assay for Inhibitors of CDC-like Kinase 4 (ADP-Glo Assay) (AID 1771); settings: recombinant CLK4, ADP-Glo luminescence; series mostly up to 80 µM; also: nearly all actives have a fitted effect of over 70% in size; also: potency is read from the fitted curve at half-maximal effect
In short: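 Clk4 (25 nM) was incubated 1 hr at room temperature with 100 uM RS repeat peptide and 1 uM ATP in buffer with 2 mM MgCl2, 0.5 mM EGTA, 2.5 mM DTT. ADP formed was quantified by ADP-Glo luminescence.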

[12] = target: Dual specificity protein kinase CLK4 (Homo sapiens) (UniProt Q9HAZ1); assay: qHTS Assay for Inhibitors of CDC-like Kinase 4 (ADP-FP Assay) (AID 1795); settings: Transcreener ADP fluorescence polarization; series mostly up to 50 µM; also: nearly all actives have a fitted effect of over 60% in size; also: potency is read from the fitted curve at half-maximal effect
In short: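 Inhibition of ADP formation by 6.25 nM Clk4 is measured using 1 uM ATP and 100 uM RS repeat peptide over one hour. Produced ADP displaces a fluorescent tracer from antibody, lowering polarization.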

[13] = target: Ubiquitin carboxyl-terminal hydrolase 1 (Homo sapiens) (UniProt O94782); assay: Inhibitors of USP1/UAF1: Pilot qHTS (AID 504865); settings: purified USP1/UAF1, Ub-rhodamine cleavage fluorescence; series mostly up to 54.9 µM;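 also: rhodamine fluorescence freed from ubiquitin-rhodamine substrate followed over time; top concentration of the series differs between compounds; % is scaled to controls: 0 for no effect and ±100 for the full control effect; nearly all actives have a fitted effect of over 35% in size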
Sequence of Ubiquitin carboxyl-terminal hydrolase 1 (Homo sapiens) (O94782 whole entry, looked up): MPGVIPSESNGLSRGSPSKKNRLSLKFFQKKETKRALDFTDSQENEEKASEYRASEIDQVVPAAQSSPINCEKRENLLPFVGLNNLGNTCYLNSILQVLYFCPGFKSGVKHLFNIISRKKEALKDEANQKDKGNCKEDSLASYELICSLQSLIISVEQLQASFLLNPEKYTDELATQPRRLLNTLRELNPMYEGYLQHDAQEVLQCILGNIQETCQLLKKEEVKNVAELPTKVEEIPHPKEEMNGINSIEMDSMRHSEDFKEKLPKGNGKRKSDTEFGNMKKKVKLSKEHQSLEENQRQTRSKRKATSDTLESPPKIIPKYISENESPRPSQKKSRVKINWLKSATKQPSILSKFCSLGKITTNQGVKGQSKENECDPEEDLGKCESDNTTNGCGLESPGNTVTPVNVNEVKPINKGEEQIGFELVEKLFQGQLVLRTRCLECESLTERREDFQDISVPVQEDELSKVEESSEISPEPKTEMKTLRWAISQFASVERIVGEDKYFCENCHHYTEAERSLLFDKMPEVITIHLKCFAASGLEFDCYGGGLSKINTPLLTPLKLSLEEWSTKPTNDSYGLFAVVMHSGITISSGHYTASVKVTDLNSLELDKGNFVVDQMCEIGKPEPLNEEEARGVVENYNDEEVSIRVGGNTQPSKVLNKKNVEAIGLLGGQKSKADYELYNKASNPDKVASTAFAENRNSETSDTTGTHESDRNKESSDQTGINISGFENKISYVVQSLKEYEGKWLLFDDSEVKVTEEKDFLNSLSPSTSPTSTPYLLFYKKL
In short: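 Kinetic fluorescence assay: 1nM USP1/UAF1, 15 min compound preincubation, then 150nM Ub-Rho; 480/540 nm.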

[14] = Primary qHTS for small molecule stabilizers of the endoplasmic reticulum resident proteome: Secreted ER Calcium Modulated Protein (SERCaMP) assay (AID 1508630); settings: SH-SY5Y GLuc-SERCaMP (Gaussia luciferase released on ER calcium loss) secretion, thapsigargin, luminescence; series mostly up to 38.4 µM; also: % is scaled to controls: 0 for no effect and ±100 for the full control effect
In short: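 GLuc-SERCaMP-expressing SH-SY5Y cells, pretreated 16 h with compound, are challenged with thapsigargin to empty ER calcium stores; after 4 h, coelenterazine is added directly to the medium and luminescence is imaged.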

[15] = NFAT Signaling Pathway (AID 444; active = well fitted curve in either direction with a large enough effect, not every such curve was filed as active;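 also: carbachol stimulus at about its EC50 of 1 µM final; % is scaled to controls: 0 for no effect and ±100 for the full control effect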); settings: Jurkat NFAT-bla M1, carbachol, beta-lactamase ratio, 5 h; at 7.69 µM (top of the series) unless noted
In short: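 Read-out: CCF4 FRET ratio (460 nm/530 nm) after 1 h RT dye loading, used for %activity and AC50 from titration series. Cells: Jurkat NFAT-β-lactamase/M1 line, treated with compound plus 1 uM carbachol for 5 h, 37 °C.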

[16] = qHTS Assay for Identification of Small Molecule Agonists for Hypoxia Response Element Signaling Pathway (AID 914; active = well fitted activation curve with a large enough effect in the signal ratio, with a control signal flat, not every such curve was filed as active; the % refers to the signal ratio; also: potency is read from the fitted curve at half-maximal effect); settings: ME-180 HRE-bla reporter, beta-lactamase ratio, CoCl2, 17 h; activation: stronger effect = higher value
In short: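 Read-out: CCF4 FRET ratio of 460nm to 530nm emission (excitation 405nm) after 2.5 hours at room temperature, taken from HRE-bla ME-180 cells that had been exposed to compound and EC50 CoCl2 for 17 hours.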

[17] = AP1 Signaling Pathway (AID 357; active = well fitted curve in either direction with a large enough effect, not every such curve was filed as active; also: % is scaled to controls: 0 for no effect and ±100 for the full control effect); settings: ME-180 (cervical carcinoma) AP-1-bla reporter, EGF-induced, beta-lactamase ratio, 5 h; at 7.69 µM (top of the series) unless noted
In short: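 AP-1-bla ME-180 cells with beta-lactamase reporter under AP-1 response element, stimulated with EC50 EGF; compounds titrated, 5 hours at 37 degrees Celsius. CCF4 read at 460/530 nm ratio; positive and negative modulators judged by AC50.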

[18] = measured here: cell count channel max response
[19] = measured here: lipid channel max response

COCCNc1ncnc2ccc(-c3cccnc3)cc12
-1.43%: max response [9, 18]
active: Potency [2] 0.2 µM | Potency [10] 12.6 µM | Potency [11] 12.6 µM | Potency [12] 10 µM
-8.04%: max response [9, 19]
inactive: Potency [1] > 11.4 µM | activity, negative = inhibition [3] 18% | Potency [4] > 46 µM | Potency [5] > 46 µM | outcome [6] | Potency [7] | Potency [8] | activity change, negative = inhibition [9] 5.11% | Potency [13] | Potency [14]

CN1CCN(c2ncc3nc(-c4cc(F)cc(F)c4)c(=O)n(Cc4cccs4)c3n2)CC1
inactive: Potency [1] > 11.4 µM | Potency [4] > 9.22 µM | Potency [5] > 46 µM | outcome [6] | Potency [7] | Potency [8] | activity change, negative = inhibition [9] -9.14% | Potency [10] | Potency [11] | Potency [12] | Potency [13] | Potency [14]
3.46%: max response [9, 19]
17.2%: max response [9, 18]
active: Potency [2] 6.31 µM | activity change, negative = inhibition [15] 168% [activator] | Potency [16] 3.16 µM

CN(C)Cc1ccccc1-c1cncnc1Nc1ccccc1
inactive: Potency [1] > 11.4 µM | activity change, negative = inhibition [17] 7.98% | activity, negative = inhibition [3] 13.5% | Potency [4] > 46 µM | Potency [5] > 46 µM | outcome [6] | Potency [7] | activity change, negative = inhibition [9] 5.53% | Potency [10] | Potency [11] | Potency [12] | Potency [13] | Potency [14]
18.6%: max response [9, 18]
26.9%: max response [9, 19]

COc1ncc2nc(-c3cccs3)c(=O)n(CCc3ccccc3)c2n1
inactive: Potency [1] > 11.4 µM | activity change, negative = inhibition [15] 11.4% | Potency [4] > 9.22 µM | Potency [5] > 46 µM | outcome [6] | Potency [8] | activity change, negative = inhibition [9] 2.39% | Potency [10] | Potency [11] | Potency [12] | Potency [13] | Potency [14]
-3.52%: max response [9, 18]
-2.93%: max response [9, 19]
active: Potency [2] 1.26 µM | Potency [16] 3.16 µM

Cn1cc(-c2nc3cnc(N4CCNCC4)nc3n(CCC#N)c2=O)c2ccccc21
active: Potency [16] 3.16 µM
inactive: Potency [1] > 11.4 µM | activity change, negative = inhibition [17] 14.5% | activity change, negative = inhibition [15] 1.75% | Potency [4] > 9.22 µM | Potency [5] > 46 µM | outcome [6] | Potency [7] | activity change, negative = inhibition [9] 1.65% | Potency [10] | Potency [11] | Potency [12] | Potency [13] | Potency [14]
-5%: max response [9, 19]
-3.78%: max response [9, 18]

COc1cccc(Cn2c(=O)c(C)nc3cnc(Nc4ccccc4)nc32)c1
9.21%: max response [9, 19]
inactive: Potency [1] > 11.4 µM | activity change, negative = inhibition [17] -15.3% | activity, negative = inhibition [3] -3.72% | Potency [4] > 9.22 µM | Potency [5] > 46 µM | outcome [6] | Potency [7] | activity change, negative = inhibition [9] 0.284% | Potency [10] | Potency [11] | Potency [12] | Potency [13] | Potency [14]
11.6%: max response [9, 18]
